In PubChem BioAssay (NCI):
This is part of a sample that, as a whole, favours compounds with a hit. Of some 83,000 tested, about 20% had one in any assay.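 In brief: 96-well plates, 48 h treatment, single concentration, percent growth endpoint.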 A number with no mark means an inactive call. Activity calls are given as the source filed them. The calls were made as follows: active = growth percent below 10; inactive = the rest.

Each compound was assayed on HT29 colon (assay: NCI-60 one-dose screen, 48 h (100 = growth as untreated, 0 = no growth, -100 = all killed)). Details: 10 µM unless noted.

Row | SMILES | growth
1 | CN(C)CCN1C(=O)c2cccc3c(-c4ccc(-c5nc6c7ccccc7c7ccccc7c6[nH]5)cc4)ccc(c23)C1=O | 81.1%
2 | O=C(Nc1ccc(N2CCCCC2)c(Cl)c1)c1ccc(Br)o1 | 73.7%
3 | COc1ccc(OC)c(Nc2nc3nonc3nc2Nc2cccc(Br)c2)c1 | 3.47% (active)
4 | O=C(NCCN1CCC(O)CC1)c1cc2c(o1)C(=O)c1ccccc1C2=O | -5.34% (active)
5 | COc1cc(/C=C/C(=O)c2cccc(-n3cc(-c4ccccc4)[nH]c3=O)c2)cc(OC)c1OC | -72% (active)
6 | Fc1ccc(Nc2nc(Nc3ccc(-c4nc5ccccc5[nH]4)cc3)c3cn[nH]c3n2)cc1 | -8.84% (active)
7 | COc1ccc(-c2nc3sc4c(c3c(=O)[nH]2)CCCC4)c2ccccc12 | -0.244% (active)
8 | O=[N+]([O-])c1ccccc1C(O)Cc1ccc2ccccc2n1 (centres undefined) | 112%
9 | N#Cc1c(NC(=O)c2ccccc2I)sc2c1CCCC2 | 17.4%
10 | NC(=O)c1c(NC(=O)c2ccc(C(F)(F)F)cc2Cl)sc2c1CCC(=O)C2 | 1.16% (active)
11 | COc1cc(CNC(=O)/C=C/C=C/c2ccc3c(c2)OCO3)ccc1OCc1cn(-c2ccc(Cl)c(Cl)c2)nn1 | 5.61% (active)
12 | CSc1ccc(Cl)c(C(=O)Nc2sccc2C(N)=O)c1 | 118%
13 | COc1cc(-c2cccc([N+](=O)[O-])c2)c(-c2nc(-c3ccccc3)c(-c3ccccc3)n2C2CC2)cc1OC | 44.5%
14 | O=C(/C=C/C12c3ccccc3C(c3ccccc31)C1C(=O)NC(=O)C12)c1ccc(Cl)cc1 (centres undefined) | 7.13% (active)
15 | O=S(=O)(Nc1ccsc1-c1nc(-c2ccccc2)no1)c1cc(Cl)cc(Cl)c1 | 98.5%
16 | C[C@H]1[C@H]2C3=CC[C@@H]4[C@@]5(C)C/C(=C/c6ccncc6)C(=O)C(C)(C)[C@@H]5CC[C@@]4(C)[C@]3(C)CC[C@@]2(C(=O)N2CCN(C)CC2)CC[C@@H]1C | 46.9%
17 | C=C1C(=O)O[C@H]2[C@H]1CC/C(C(=O)NCCCCCCCCNC(=O)/C1=C/CC[C@@]3(C)O[C@H]3[C@H]3OC(=O)C(=C)[C@@H]3CC1)=C\CC[C@@]1(C)O[C@@H]21 | 82.5%
18 | CC(C)OC(=O)NNC(=O)c1ccncc1 | 110%
19 | COc1cc2c(=O)n(CCCn3ccnc3)c3c4cc5c(cc4ccc3c2cc1OC)OCO5 | -24% (active)
20 | COc1cc(/C=C/c2nc(Nc3ccc(S(=O)(=O)Nc4cc(C)on4)cc3)c3ccccc3n2)ccc1O | 85.4%

Row | SMILES | growth
21 | C[C@@H]1CC[C@@H]2[C@@H]1[C@H](OC(=O)/C=C/c1ccccc1)[C@]1(CCCOCCOCCOCCOC(=O)CCCC[C@@H]3SC[C@@H]4NC(=O)N[C@@H]43)C[C@@H](OC(=O)CO)[C@@]2(C)O1 | 98.1%
22 | O=C(CCCCCCCn1cc(-c2cccnc2)nn1)Nc1ccccc1-c1ccccc1 | 39%
23 | O=C(NCc1cn(Cc2cccc(Oc3ccccc3)c2)nn1)c1cccnc1NCc1ccc(Cl)cc1 | 9.24% (active)
24 | CCOC(=O)c1c(C)nc2c(c1N)/C(=C/c1ccc(OC)cc1)C(=O)N2Cc1ccc(F)cc1 | -75.9% (active)
25 | O=C(O)c1ccc(CO)o1 | 106%
26 | CN(C)CN1CCN(c2ccc3nc(-c4ccc5nc(-c6ccc(C(F)(F)F)cc6)[nH]c5c4)[nH]c3c2)CC1 | 29.3%
27 | COc1ccc(-c2nc3ccccn3c2/C=C/C(=O)c2cc(OC)c(OC)c(OC)c2)cc1 | 45.2%
28 | Cc1nc(Nc2ccc(S(=O)(=O)Nc3cc(C)on3)cc2)c2ccccc2n1 | 98.6%
29 | C#C[C@]1(O)CC[C@H]2[C@@H]3CC=C4c5sc(N=C(N)N)nc5CC[C@]4(C)[C@H]3CC[C@@]21C | -0.997% (active)
30 | Clc1ccc2[nH]c3c(NCCCN4CCOCC4)ncnc3c2c1 | 18.6%
31 | Cc1cc(C(c2ccccc2)c2ccccc2)ccc1NS(=O)(=O)c1ccccc1 | 89.3%
32 | COc1cc(NC(=O)c2cccc(-c3cc(=O)c4c(O)c(OC)c(OC)cc4o3)c2)cc(OC)c1OC | 62.8%
33 | Cc1ccc(S(=O)(=O)N(CC[C@@H]2C[C@H]2c2cc3ccccc3o2)C(=O)NC2CCCCC2)cc1 | 90.8%
34 | CC(C)CCC[C@@H](C)[C@H]1CCC2C3=CCC4C(=O)C=CC(=O)C4C3CC[C@@]21C (some centres undefined) | 11.3%
35 | Cc1ccc(/C=C(\C#N)n2nnc3cc(Cl)c(Cl)cc32)cc1 | 12.3%
36 | COc1cc(C2C=C(c3cccc(NC(C)=O)c3)Nc3ncnn32)cc(OC)c1OC (centres undefined) | 10.9%
37 | CC(=[N-])N1CCC[C@@H](Nc2c3ccccc3nc3ccccc23)C1.[Cl][Pt].[NH-]CCC[NH-] | 1.38% (active)
38 | O=C(/C=C/C12c3ccccc3C(c3ccccc31)C1C(=O)NC(=O)C12)c1ccccc1 (centres undefined) | 18.3%
39 | COc1cc2ccccc2cc1C(=O)NC(=S)Nc1ccc(-c2nc3ccccc3[nH]2)cc1 | 72.7%
